# Compounds without any hit were thinned out: in the full panel of roughly 79,000, 15% have a hit. Values without a mark were called inactive. Activity calls are given as the source filed them. No stated cut-off is given here; in the data, active means growth inhibition above about 70%; inactive means the rest.
# How the values were obtained:
# [1] = NCI Yeast Anticancer Drug Screen. Data for the rad50 strain (AID 155);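 further: 0% = growth of vehicle-only cultures of the same strain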; settings: S. cerevisiae rad50 strain growth inhibition; at 50.0 µM; active compounds read high
# Summary of the method: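 Compounds were tested on a yeast strain with an engineered DNA damage repair alteration; the reported value is growth inhibition normalised to vehicle treatment.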
# [2] = NCI Yeast Anticancer Drug Screen. Data for the mec2-1 strain (AID 157); settings: S. cerevisiae mec2-1 strain, at 50.0 µM, active compounds read high
# Summary of the method: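 Mutant yeast (mec2-1) grown with compound; growth inhibition relative to vehicle control reported.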
# [3] = NCI Yeast Anticancer Drug Screen. Data for the sgs1 mgt1 strain (AID 161);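 further: 0% = growth of cultures given vehicle only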; settings: S. cerevisiae sgs1 mgt1 strain, at 50.0 µM, active compounds read high
# Summary of the method: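 Compounds are added to genetically altered yeast, and growth is compared with cultures given vehicle alone to give percent inhibition.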
# [4] = NCI Yeast Anticancer Drug Screen. Data for the cln2 rad14 strain (AID 165);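 further: 0% = growth equal to vehicle treated cultures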; settings: S. cerevisiae cln2 rad14 strain, at 50.0 µM, active compounds read high
# Summary of the method: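 Readout is yeast growth inhibition versus vehicle-treated controls, using a strain with cln2 and rad14 alterations exposed to compound.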
# [5] = NCI Yeast Anticancer Drug Screen. Data for the bub3 strain (AID 167); settings: S. cerevisiae bub3 mutant strain, at 50.0 µM, active compounds read high
# Summary of the method: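 Growth of a checkpoint-deficient yeast mutant is measured after compound exposure. Values represent inhibition relative to vehicle.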
# [6] = NCI Yeast Anticancer Drug Screen. Data for the mlh1 rad18 strain (AID 175); settings: S. cerevisiae mlh1 rad18 strain growth inhibition; at 50.0 µM; active compounds read high
# Summary of the method: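 Genetically defined yeast (DNA repair-deficient) exposed to compounds; growth inhibition determined relative to vehicle.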
SMILES,growth inhibition [1],growth inhibition [2],growth inhibition [3],growth inhibition [4],growth inhibition [5],growth inhibition [6]
C[n+]1ccsn1,-0.7%,3.05%,-4.7%,37%,-19.4%,-10.4%
CCOC(=O)OC1CCCCC1c1ccccc1 (stereo not given),13.7%,-12.9%,-7.15%,-14.9%,-20.1%,-16.2%
COc1ccc(CNc2cnc3ccc(N)cc3n2)cc1OC,-36.9%,-55.1%,-40.2%,5.55%,-25%,-30.9%
O=c1cc(O)cc(CO)o1,-7.65%,5.7%,-9.8%,1.2%,-21.2%,-2.05%
CC1CSC(C)(C)C(=O)N1 (stereo not given),16.2%,14.8%,2.35%,-26.8%,13.8%,19.9%
CCCCCCCCCCCCCCCCCCN=C(N)N,-1.55%,-10.8%,12.8%,22.4%,-2.25%,10.8%
O=C(NC(O)(C(F)(F)F)C(F)(F)F)c1ccccc1,-5.35%,6.85%,10.7%,0.9%,-7.05%,-6.95%
COC(=O)c1cnc2nc(N3CCOCC3)[nH]n2c1=O,8.3%,-0.3%,-1.25%,4.1%,-4.7%,-10.5%
CNS(=O)(=O)c1c(C)cccc1CC(=O)c1ccccc1,-4.3%,0.65%,12.2%,-12.8%,14.8%,-8.2%
CCOCCOCCOc1c(Cl)cc(Cl)cc1Cl,-6.65%,1.9%,-7.35%,-46%,30.2%,-21.6%
COc1ccc2c(c1)C(Cc1ccc(Oc3cc(CC4c5cc(OC)ccc5CC[N+]4(C)C)ccc3OC)cc1)[N+](C)(C)CC2 (stereo not given),-5.9%,2.75%,-7.45%,-9.55%,-6.5%,-12.2%
c1ccc(CNc2cnccn2)cc1,-20.5%,10.7%,-7.75%,-22.1%,-3.7%,-4.95%
Cc1cc(C)c([N+](=O)[O-])c(N)n1,8.45%,-6.6%,-5.85%,-52%,1.2%,-12.1%
CS(=O)(=O)OCC(CCl)(CCl)CCl,-4.5%,0.55%,0.15%,3.2%,-3.45%,-0.8%
CCCCCCCCCCCCn1[nH]c(C)c(C(=S)SCCCCCCCC)c1=O,-7.2%,1.05%,-0.9%,1.45%,3%,7.3%
CCOC(=O)C(c1ccc(C)cc1)C(Cl)(Cl)Cl (stereo not given),2.45%,-9.55%,3.85%,-1.05%,-11.5%,26.4%
CCCCCCCCN1N=CC(CC)C1CCC (stereo not given),3.15%,-11.8%,6.5%,11.3%,-0.8%,1.45%
NC(=O)c1ccc(Cl)cc1C(N)=O,-6.55%,17.9%,7.1%,-24.1%,-0.05%,-2.25%
COc1ccc(OC)c(NC(C)=O)c1,-30.4%,-12.2%,-16.3%,-3.05%,-24.4%,-8.55%
C/C(=N\N=C(/C)c1ccc(O)cc1O)c1ccc(O)cc1O,13.7%,12.7%,-3.5%,6.15%,6.75%,-3.35%

SMILES,growth inhibition [1],growth inhibition [2],growth inhibition [3],growth inhibition [4],growth inhibition [5],growth inhibition [6]
O=S(=O)(c1ccc(OCCOc2ccc(S(=O)(=O)N3CCOCC3)cc2)cc1)N1CCOCC1,0.55%,7.75%,12.6%,-15.4%,2.95%,-14%
O=C(c1ccc(Cl)cc1)C(Br)C(C[N+](=O)[O-])c1ccccc1 (stereo not given),99.3% (active),99% (active),99.5% (active),97.2% (active),99.1% (active),99.2% (active)
O=C(CNS(=O)(=O)c1ccccc1)c1ccc(Cl)cc1Cl,31.6%,36.2%,53%,22.3%,54.5%,53.8%
CC1OC(C)(c2ccccc2)OC1C (stereo not given),18.1%,13.8%,27.1%,-26.5%,32.7%,41.7%
CC(=O)Nc1cc2cc(NC=C(C#N)C#N)ccc2oc1=O,-1.8%,-27.3%,14.1%,15.9%,18.3%,-2.5%
Cc1[nH]c(=O)[nH]c(=O)c1C(=O)N(CCO)Cc1ccccc1,-39.5%,-21.4%,-24.9%,7.7%,11.7%,-15.9%
COc1ccc2c(c1)[n+]([O-])c(/C(C)=N/NC(=O)c1ccccc1O)c(C)[n+]2[O-],16.2%,-3.9%,9.45%,-106%,-3.35%,0.7%
CP(=O)(c1ccccc1)c1ccccc1OCCCOCCCOc1ccccc1P(C)(=O)c1ccccc1 (stereo not given),-4.8%,3.4%,0.45%,8.1%,-3.55%,-10.6%
CCOC(=O)/C=C/c1nc(C(=O)OCC)c(C)c(=O)[nH]1,-0.55%,8.3%,22%,7%,1.25%,-24.1%
O=C(C[n+]1cccc(Br)c1)c1ccc(F)cc1,16.1%,19.9%,9.6%,21.4%,3.35%,10.2%
CCCCCCCCCCCCCCOc1ccc(OCCCCCCCCC)cc1,38.4%,-14.9%,24.1%,-13.8%,3.4%,-13.9%
COc1cc(/C=C/Cc2cc3c(cc2O)OCO3)cc(OC)c1OC,0.7%,-15.6%,0.55%,-21.6%,-1.9%,0.75%
COC(=O)C1CCc2c(OC)ccc(OC)c2C1=O (stereo not given),-2.75%,-4.7%,-3.65%,20.5%,-2.45%,-7.95%
CCOC(=O)c1ccc(CCCN)cc1,-17.8%,-13.2%,12.9%,-28.2%,-10%,0.65%
CC1CCC(C(C)C)/C(=N\O)C1 (stereo not given),4.8%,-19.4%,-11.9%,-7.7%,-6.4%,2.05%
CCN(CC)CCCC(C)Nc1cc(C)nc(Nc2nc3cc(Cl)c(Cl)cc3[nH]2)n1 (stereo not given),96.8% (active),94.1% (active),97.4% (active),56.2%,83.9% (active),95.8% (active)
COc1ccc(-c2c(-c3ccccc3)oc(/N=C/c3ccccc3)c2-c2ccccc2)cc1,8.35%,-0.75%,4.9%,-2.8%,2.25%,13.8%
O=c1[nH]c(-c2ccccc2)c([N+](=O)[O-])c(=O)[nH]1,10.7%,-6.25%,-7.65%,-60.2%,5.95%,13.6%
CCCCN=C(N)N=C(N)N,6.7%,2.75%,0.75%,-7.45%,-5.15%,4.05%
O=C1COc2cccnc2N1,12.7%,-2.05%,19.5%,2.2%,14.7%,14.7%

# Reference: PubChem BioAssay (NCI)
